Values joined by “and” are separate entries in the source; they are usually repeats but may differ in a detail not shown here. Equal entries are not always repeated. Active and inactive are the calls of the source. Entries that show only a call come without a potency. Unless noted, calls come from the whole dose curve; as a rule, active = well fitted inhibition curve with a large enough effect in the repeat runs; inconclusive = weak or mixed curves; inactive = no such curve, though single readings can be large or run the other way.
Test system: not listed separately
Test: qHTS assay to identify small molecule antagonists of the thyroid receptor (TR) signaling pathway (AID 743065); note: nearly all actives have a fitted effect of over 55% in size; note: potency is the fitted concentration of half-maximal effect
Details: GH3.TRE-Luc, T3-stimulated luciferase inhibition, 23.5 h; series mostly up to 70.3 µM
Method in brief: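 GH3.TRE-Luc rat pituitary cells (two TREs driving luciferase) were dosed with compound, then stimulated with 1 nM T3 (final) for 23.5 h at 37 C. ONE-Glo luminescence was the read-out, with CellTiter-Fluor fluorescence as the cytotoxicity counter-screen.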

Row | Compound | Potency
1 | Clc1ccc(C(c2ccccc2Cl)C(Cl)(Cl)Cl)cc1 (stereo unspecified) | 27.5 µM (active) and 40.2 µM (active)
2 | CCCSP(=O)(OCC)SCCC | inactive
3 | Oc1ccc(C2(c3ccc(O)cc3)c3ccccc3-c3ccccc32)cc1 | 15.4 µM (active)
4 | C[C@]12CC[C@H]3[C@@H](CCC4=CC(=O)CC[C@@]43C)[C@@H]1CC[C@@H]2O | 30.4 µM (active)
5 | CC(C)(C)c1cc([N+](=O)[O-])cc(C(C)(C)C)c1O | 6.86 µM (active)
6 | CCc1nn(C)c(C(=O)NCc2ccc(C(C)(C)C)cc2)c1Cl | 0.77 µM (active)
7 | CC[C@H](C)[C@H]1O[C@]2(C=C[C@@H]1C)C[C@@H]1C[C@@H](C/C=C(\C)[C@@H](O[C@H]3C[C@H](OC)[C@@H](O[C@H]4C[C@H](OC)[C@@H](O)[C@H](C)O4)[C@H](C)O3)[C@@H](C)/C=C/C=C3\CO[C@@H]4[C@H](O)C(C)=C[C@@H](C(=O)O1)[C@]34O)O2 | 26.6 µM (active) and 3.22 µM (active)
8 | Cc1cc(SCc2sc(-c3ccc(C(F)(F)F)c(F)c3)nc2C)ccc1OCC(=O)O | 61.1 µM (active)
9 | O=C(CCl)Nc1ccccc1 | 24.3 µM (active)
10 | O=C(Nc1ccc2[nH]ccc2c1)c1cc2cc(F)ccc2n1Cc1cccc(F)c1 | 13.7 µM (active)
11 | O=C(CCl)C(Cl)Cl | 12.3 µM (active)
12 | CCCCCCCCc1ccc(O)cc1 | 30.6 µM (active)
13 | O=c1ssc(Cl)c1Cl | 27.3 µM (active)
14 | O=S(=O)(c1ccc(Cl)cc1)c1ccc(Cl)cc1 | inactive
15 | Oc1ccc(C2(c3ccc(O)cc3)CCCCC2)cc1 | 36.5 µM (active)
16 | COC12CC[C@@]3(C[C@@H]1C(C)(O)C(C)(C)C)[C@H]1Cc4ccc(O)c5c4[C@@]3(CCN1CC1CC1)[C@H]2O5 (stereo partly specified) | 24.2 µM (active)
17 | CS(=O)(=O)c1ccc(C(=O)C2C(=O)CCCC2=O)c([N+](=O)[O-])c1 | 69.8 µM (active)
18 | CC(C)(C)C(O)/C(=C\c1ccc(Cl)cc1Cl)n1cncn1 (stereo unspecified) | 74 µM (active)
19 | ClC1=C(Cl)[C@]2(Cl)[C@@H]3[C@@H]4C[C@@H]([C@H]5O[C@@H]45)[C@@H]3[C@@]1(Cl)C2(Cl)Cl | 30.6 µM (active)
20 | C1CCC2CCCCC2C1 (stereo unspecified) | inactive
21 | CC(C)C1CCC(Cc2ccc(Cl)cc2)C1(O)Cn1cncn1 (stereo unspecified) | 34 µM (active)
22 | N#CCCC(Br)(C#N)CBr (stereo unspecified) | 13.7 µM (active)
23 | CCOCCOC(C)=O | inactive
24 | O=CC(Br)(Br)Br | 19.3 µM (active)
25 | CCOc1cc(C(C)(C)C)ccc1C1COC(c2c(F)cccc2F)=N1 (stereo unspecified) | 16.6 µM (active)

Test system: thyroid hormone receptor (rat, GH3 cells)
Test: qHTS assay to identify small molecule agonists of the thyroid receptor (TR) signaling pathway (AID 743066; calls by dose curve)
Details: GH3.TRE-Luc cells, TR agonist luciferase, 24 h; series mostly up to 83.9 µM

Row | Compound | outcome
26 | Clc1ccc(C(c2ccccc2Cl)C(Cl)(Cl)Cl)cc1 (stereo unspecified) | inactive
27 | OC(c1ccc(Cl)cc1)(c1ccc(Cl)cc1)C(Cl)(Cl)Cl | inactive
28 | CC(=O)/C=C/c1ccc2c(c1)OCO2 | inactive
29 | CCCSP(=O)(OCC)SCCC | inactive
30 | Oc1ccc(C2(c3ccc(O)cc3)c3ccccc3-c3ccccc32)cc1 | inactive
31 | C[C@]12CC[C@H]3[C@@H](CCC4=CC(=O)CC[C@@]43C)[C@@H]1CC[C@@H]2O | inactive
32 | CC(C)(C)c1cc([N+](=O)[O-])cc(C(C)(C)C)c1O | inactive
33 | Cc1cc(SCc2sc(-c3ccc(C(F)(F)F)c(F)c3)nc2C)ccc1OCC(=O)O | inactive
34 | CCCCCCCCc1ccc(O)cc1 | inactive
35 | CCCCCCCCCCCCCCC(Br)C(=O)O (stereo unspecified) | inactive
36 | O=c1ssc(Cl)c1Cl | inactive
37 | CC(=O)[O-].CC(=O)[O-].O.O.[Cd+2] | inactive
38 | O=S(=O)(c1ccc(Cl)cc1)c1ccc(Cl)cc1 | inactive
39 | Oc1ccc(C2(c3ccc(O)cc3)CCCCC2)cc1 | inactive
40 | CS(=O)(=O)c1ccc(C(=O)C2C(=O)CCCC2=O)c([N+](=O)[O-])c1 | inactive
41 | CCCCCCCCCCCCBr | inactive
42 | C1CCC2CCCCC2C1 (stereo unspecified) | inactive
43 | COc1ccc(N)cc1N | inactive
44 | Clc1ccc(COC(Cn2ccnc2)c2ccc(Cl)cc2Cl)cc1 (stereo unspecified) | inactive
45 | N#CCCC(Br)(C#N)CBr (stereo unspecified) | inactive
46 | CCOCCOC(C)=O | inactive
47 | O=CC(Br)(Br)Br | inactive

Biological target: Estrogen receptor (Homo sapiens) (UniProt P03372)
Sequence (P03372 whole entry, looked up): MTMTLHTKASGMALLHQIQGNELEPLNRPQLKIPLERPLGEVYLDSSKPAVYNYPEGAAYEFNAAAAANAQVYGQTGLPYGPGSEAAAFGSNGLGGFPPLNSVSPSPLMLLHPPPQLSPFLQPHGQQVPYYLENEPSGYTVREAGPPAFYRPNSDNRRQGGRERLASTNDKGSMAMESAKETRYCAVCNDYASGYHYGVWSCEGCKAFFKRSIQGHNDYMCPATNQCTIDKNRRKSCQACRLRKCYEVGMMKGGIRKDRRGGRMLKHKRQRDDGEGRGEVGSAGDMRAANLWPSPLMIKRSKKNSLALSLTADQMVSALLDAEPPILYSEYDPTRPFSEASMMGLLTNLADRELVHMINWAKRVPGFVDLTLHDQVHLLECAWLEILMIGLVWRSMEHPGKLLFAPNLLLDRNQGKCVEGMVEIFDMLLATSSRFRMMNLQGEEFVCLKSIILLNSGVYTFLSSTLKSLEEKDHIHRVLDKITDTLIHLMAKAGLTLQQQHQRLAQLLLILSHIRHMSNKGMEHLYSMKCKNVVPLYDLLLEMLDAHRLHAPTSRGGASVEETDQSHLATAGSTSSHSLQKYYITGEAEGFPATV
Test: qHTS assay to identify small molecule antagonists of the estrogen receptor alpha (ER-alpha) signaling pathway (AID 743069; active = well fitted curve in the direction sought with a large enough effect in the signal ratio in the repeat runs, not every such curve was filed as active; inconclusive = weak or mixed curves, or effect the other way; inactive = no such curve, though single readings can be large or run the other way; the % refers to the signal ratio; note: potency is the fitted concentration of half-maximal effect)
Details: HEK293 ER-alpha-UAS-bla, beta-lactamase ratio, antagonist mode; series mostly up to 69.4 µM
Method in brief: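 Reporter cells (ER-alpha-bla, HEK293 background) are conditioned overnight in stripped-serum medium (2% charcoal-stripped FBS). Compound and 17beta-estradiol exposure runs 18 hr at 37C, 5% CO2.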

Row | Compound | Potency
48 | CC(C)N1C(=O)N(c2ccccc2)CSC1=NC(C)(C)C | 49 µM [inconclusive] (active)
49 | Clc1ccc(C(c2ccccc2Cl)C(Cl)(Cl)Cl)cc1 (stereo unspecified) | inactive
50 | CC[C@H](C)[C@H]1O[C@]2(C=C[C@@H]1C)C[C@@H]1C[C@@H](C/C=C(\C)[C@@H](O[C@H]3C[C@H](OC)[C@@H](O[C@H]4C[C@H](OC)[C@@H](O)[C@H](C)O4)[C@H](C)O3)[C@@H](C)/C=C/C=C3\CO[C@@H]4[C@H](O)C(C)=C[C@@H](C(=O)O1)[C@]34O)O2 | 4.59 µM [inconclusive] (active)
51 | O=C(Nc1ccc2[nH]ccc2c1)c1cc2cc(F)ccc2n1Cc1cccc(F)c1 | inactive
52 | O=c1ssc(Cl)c1Cl | inactive
53 | Oc1ccc(C2(c3ccc(O)cc3)CCCCC2)cc1 | 0.52 µM [inconclusive] (active)
54 | COC12CC[C@@]3(C[C@@H]1C(C)(O)C(C)(C)C)[C@H]1Cc4ccc(O)c5c4[C@@]3(CCN1CC1CC1)[C@H]2O5 (stereo partly specified) | 13.7 µM [inconclusive] (active)
55 | CS(=O)(=O)c1ccc(C(=O)C2C(=O)CCCC2=O)c([N+](=O)[O-])c1 | inactive
56 | CC(C)(C)C(O)/C(=C\c1ccc(Cl)cc1Cl)n1cncn1 (stereo unspecified) | 59.3 µM [inhibitor] (active)
57 | CCCCCCCCCCCCBr | inactive
58 | ClC1=C(Cl)[C@]2(Cl)[C@@H]3[C@@H]4C[C@@H]([C@H]5O[C@@H]45)[C@@H]3[C@@]1(Cl)C2(Cl)Cl | inactive
59 | C1CCC2CCCCC2C1 (stereo unspecified) | inactive
60 | N#CCCC(Br)(C#N)CBr (stereo unspecified) | inactive
61 | CCOCCOC(C)=O | inactive

— PubChem BioAssay (Tox21)
